# According to PubChem BioAssay AID488922 (Johns Hopkins Ion Channel Center, 2010):
# The whole screen tested about 310,000 compounds, of which about 3,800 (1.2%) were called active.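 The calls were made as follows: active = ratio B-score over 3 SD below the library mean, with starting fluorescence within 5 SD of its mean; inactive = the rest, inconclusive results apart.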 Only a selection was taken, and actives are over-represented in it overall.
# Molecular target: Potassium channel subfamily K member 9 (Homo sapiens) (UniProt Q9NPC2)
# Assay: blockers of human TASK-3 (KCNK9) channel – HEK293 cells, thallium flux, primary screen (AID 488922);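 as to B-score: negative B-score means less thallium flux so channel inhibition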
# Details: HEK293 KCNK9, FluxOR thallium flux fluorescence, at 10 µM; stronger effect = lower value
# Sequence of Potassium channel subfamily K member 9 (Homo sapiens) (Q9NPC2 whole entry, looked up): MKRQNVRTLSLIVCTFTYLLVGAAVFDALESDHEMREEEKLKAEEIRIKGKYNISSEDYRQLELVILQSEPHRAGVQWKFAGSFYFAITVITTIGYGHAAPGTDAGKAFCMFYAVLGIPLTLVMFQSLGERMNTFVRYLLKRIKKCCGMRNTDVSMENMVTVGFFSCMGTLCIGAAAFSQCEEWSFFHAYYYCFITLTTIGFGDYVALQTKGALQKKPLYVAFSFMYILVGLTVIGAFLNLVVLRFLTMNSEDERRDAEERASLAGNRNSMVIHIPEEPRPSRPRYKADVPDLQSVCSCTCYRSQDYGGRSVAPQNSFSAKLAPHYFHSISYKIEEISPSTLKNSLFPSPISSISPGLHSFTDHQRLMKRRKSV
row,Structure (SMILES),B-score
1,CCOc1ccc(C(=O)CCN2CCOCC2)cc1,inactive
2,CC1=C(C(=O)OCc2ccccc2)C(c2ccco2)n2ncnc2N1 (stereo not given),inactive
3,CCOc1ccc2[nH]c(=O)c(CN(Cc3nnnn3Cc3ccccc3)CC3CCCO3)cc2c1 (stereo not given),inactive
4,COc1ccc(NCCc2ccccn2)cc1,inactive
5,Cc1onc(-c2ccccc2Cl)c1C(=O)N(Cc1ccc(N(C)C)cc1)C(C)C,inactive
6,O=C(Nc1cc(Cl)cc(Cl)c1)C(NCCCO)c1ccccc1 (stereo not given),-8.3 (active)
7,CCN(CC)CCNC(=O)c1ccc(NC(=O)c2c(F)cccc2Cl)cc1,inactive
8,CC(Sc1nc(-c2ccccc2)cc(C(F)(F)F)n1)C(=O)Nc1ccc2c(c1)OCO2 (stereo not given),inactive
9,O=C(NNc1c2ccccc2nc2ccccc12)c1cc2ccccc2cc1O,-7.49 (active)
10,CC1(C)C(C=C(Cl)Cl)C1C(=O)N(Cc1ccc(Cl)cc1)C1CCS(=O)(=O)C1 (stereo not given),inactive
11,CN(CC(=O)Nc1cccc(F)c1)C(=O)C1=COCCO1,inactive
12,COc1cccc(CNc2nc(C(F)(F)F)nc3ccccc23)c1,-8.03 (active)
13,CC[n+]1cc(C)ccc1/C=C/c1ccc(N(C)C)cc1,-6.65 (active)
14,CC(c1ccco1)N(C(=O)Nc1ccccc1)C1CCCCC1 (stereo not given),inactive
15,COc1cccc(-c2ccc(SCC(=O)N3CCN(c4ccccc4)CC3)nn2)c1,inactive
16,CCOC(=O)/C(=N\Nc1cc(Cl)ccc1Cl)N1CCN(C)CC1,inactive
17,CC(C)c1ccc2c(c1)c(SC(C)(C)C)c(CC(C)(C)C(=O)O)n2Cc1ccc(Cl)cc1,inactive
18,CC(NCC(=O)Nc1cc(Cl)cc(Cl)c1)c1ccccc1 (stereo not given),inactive
19,C=C1CCN([C@H](C(=O)NCc2cc(OC)c(OC)c(OC)c2)C(C)C)S(=O)(=O)c2ccccc21,inactive
20,O=C(Oc1ccccc1C(=S)N1CCCCC1)c1cc([N+](=O)[O-])cc([N+](=O)[O-])c1,inactive
21,Cc1cccc(NC(=O)c2sc3nc(N4CCOCC4)c4c(c3c2N)CCCC4)c1,inactive
22,Cc1ccc(OCc2nc3ccccc3n2C)cc1,inactive
23,COc1ccc(Nc2ncnc3sc(-c4ccccc4)cc23)c(OC)c1,-9.69 (active)
24,COc1ccc(C(C)=O)cc1COc1ccc(Cl)c(C)c1,-10.5 (active)

row,Structure (SMILES),B-score
1,COc1cccc(NC(=S)NCCCN2CCOCC2)c1,inactive
2,CCOC(=O)[C@@H]1[C@H]2COc3cc(OC)ccc3[C@H]2N2C(=O)N(c3ccc(F)cc3)C(=O)[C@]12C,inactive
3,Cc1ccc(C(=O)NC2CCN(C(=O)Nc3ccc(F)cc3)CC2)cc1,inactive
4,O=c1c([N+](=O)[O-])cc(C(F)(F)F)cn1Cc1cccc(Cl)c1,inactive
5,Cc1cnc(NC(=O)c2ccccn2)s1,inactive
6,O=C(CN1CCCCCC1)Nc1ccc(S(=O)(=O)N2CCCCC2)cc1,inactive
7,Cc1cc(Cl)ccc1C(=O)C1CCCN(C(=O)CCN2CCCO2)C1 (stereo not given),inactive
8,CCOC(=O)C1=C(C)N=C2c3ccccc3C(=O)C2C1c1ccc(Br)cc1 (stereo not given),inactive
9,CC(C)(C)n1nnnc1C(c1ccc2ncccc2c1)N1CCSCC1 (stereo not given),inactive
10,Cc1ccc(S(=O)(=O)NC(C)C(=O)NCc2ccc(Cl)cc2)cc1 (stereo not given),inactive
11,COc1ccc(C(=O)Nc2ccccc2C(=O)N/N=C/c2ccccc2OC)cc1,-13.5 (active)
12,O=C(CCc1nnc2ccc(NCc3ccccc3Cl)nn12)NCC1CCN(C2CCCC2)C1 (stereo not given),inactive
13,Cc1c(CCC(=O)O)c(=O)oc2c(C)c(OCc3ccccc3Cl)ccc12,inactive
14,O=C(Cc1ccc(S(=O)(=O)N2CCCC2)s1)NC1CCCCCC1,inactive
15,O=C(Nc1ccc(F)cc1)C1CCCN(S(=O)(=O)c2ccc(-n3cnnn3)cc2)C1 (stereo not given),inactive
16,COc1ccc(C(=O)N2CCc3cc(OC)c(OC)cc3C2c2cccc([N+](=O)[O-])c2)cc1 (stereo not given),-15.3 (active)
17,CC(=O)Nc1ccc(S(=O)(=O)N2CCC(NC(=O)c3ccccc3)CC2)cc1,inactive
18,Cc1ccc(SCC2=NNC(=O)C2)cc1,inactive
19,O=C(COC(=O)c1ccccc1SCC(=O)NC1CCCCC1)NC1CCCCC1,inactive
20,Cc1cc(Oc2ccc(Cl)cc2)nc(SCC(=O)c2ccccc2)n1,-11.2 (active)
21,COc1ccccc1C(=O)NCCn1cc(SCC(=O)NCc2ccco2)c2ccccc21,inactive
22,O=C(OCC(=O)N(CCc1ccccc1)Cc1ccccc1)c1ccccc1[N+](=O)[O-],-17.6 (active)
23,CC1CCC(NC(=O)CNC(=O)c2ccc3ccccc3c2)CC1 (stereo not given),inactive
24,NC(=O)c1sc2nc3c(c(-c4ccccc4)c2c1N)CCC3,inactive

row,Structure (SMILES),B-score
1,O=C(NCCc1ccccc1)c1ccc2c(c1)N(Cc1ccccc1)CCS2,-9.05 (active)
2,CC(=O)Nc1ccc(NC(=O)CN2C(=O)COc3ccc(S(=O)(=O)N4CCCCC4)cc32)cc1,inactive
3,COc1ccc(C2Nc3ccccc3C(=O)N2c2ccc(F)cc2)cc1Cn1nnc2ccccc21 (stereo not given),inactive
4,C/C=N/N(c1ccccc1)c1ccccc1,inactive
5,COCCCn1c(SCC(=O)Nc2oc(C)c3c(C)n[nH]c(=O)c23)nc2sc3c(c2c1=O)CCC3,inactive
6,COc1ccc(-c2nc3cc([N+](=O)[O-])ccc3o2)cc1OC,inactive
7,Cc1ccccc1N1CCN(CC(=O)NCc2ccc(Cl)cc2)CC1,inactive
8,CCCCCC(=O)N1CCN(S(=O)(=O)c2ccc3c(c2)OCCCO3)CC1,inactive
9,COc1cccc(CNC(=O)Cn2c(=O)oc3cc(S(=O)(=O)N4CCCCC4)ccc32)c1,inactive
10,O=C(Oc1ccc(Br)cc1C(=S)N1CCOCC1)c1cccc([N+](=O)[O-])c1,-16.4 (active)
11,COc1cccc(-c2cnc(OC(C)(C)C)nc2OC(C)(C)C)c1,-8.72 (active)
12,O=C(NC(=S)Nc1ccc(Cl)cc1Cl)C1CC1,inactive
13,CC(CC(=O)Nc1cc(C(F)(F)F)ccc1Cl)c1ccccc1 (stereo not given),inactive
14,Nc1cc(C(F)(F)F)ccc1N1CCOCC1,inactive
15,CCc1ccc(-c2cc(C(=O)NN3CCN(C)CC3)c3ccccc3n2)cc1,inactive
16,O=C(NNc1ccccc1Cl)C(O)(c1cccc(C(F)(F)F)c1)c1cccc(C(F)(F)F)c1,-8.19 (active)
17,O=C(OCCOCn1cc(Br)c(=O)[nH]c1=O)c1ccccc1,inactive
18,O=C(c1ccccc1Cl)N(Cc1ccccc1F)N1C(=O)CCCC1=O,inactive
19,COc1cc(C(=O)Nc2oc(-c3ccccc3)c(-c3ccccc3)c2C#N)cc(OC)c1OC,-6.66 (active)
20,COc1ccc([N+](=O)[O-])cc1-c1nc2ccccc2nc1-c1ccccc1,-9.17 (active)
21,CC(C)(C)n1nnnc1C(c1ccc(Cl)cc1)N1CCSCC1 (stereo not given),inactive
22,O=c1[nH]c(/C=C/c2cccc(Br)c2)nc2ccccc12,inactive
